# Source: PubChem BioAssay
# An excerpt weighted towards active compounds, which were near 3.7% of everything screened.
# FBA Mtb inh – inhibitors of M. tuberculosis fructose-bisphosphate aldolase. P9WQA3. purified M. tuberculosis FBA, fluorescence read-out. AID 588726. actives 2.3% (n = 360,000). inhibition, % at 1 µM; in the data active = inhibition above about 27%
# Target sequence (P9WQA3 whole entry, looked up): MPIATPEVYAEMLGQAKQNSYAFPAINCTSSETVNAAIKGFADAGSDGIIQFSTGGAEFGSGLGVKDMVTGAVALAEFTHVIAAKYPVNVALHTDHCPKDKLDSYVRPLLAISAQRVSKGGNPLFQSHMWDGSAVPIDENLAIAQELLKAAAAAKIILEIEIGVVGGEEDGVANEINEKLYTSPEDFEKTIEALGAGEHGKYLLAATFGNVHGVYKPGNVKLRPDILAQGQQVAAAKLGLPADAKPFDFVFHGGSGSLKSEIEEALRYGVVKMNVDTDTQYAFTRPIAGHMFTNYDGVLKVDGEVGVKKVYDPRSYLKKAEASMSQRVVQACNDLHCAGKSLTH
# Mtb bLac sens – beta-lactam sensitization of Mtb H37Rv. M. tuberculosis H37Rv growth with meropenem, percent inhibition. inhibition, % at 25 µM. actives 0.27% (n = 330,000). AID 434955; call rule not given here;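 also: growth measured after seven days incubation then overnight dye step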
# FadD28 binding – inhibitors of Mycobacterium tuberculosis FadD28 bisubstrate binding | FadD28 bisubstrate probe binding, fluorescence polarization | inhibition, % at 12.5 µM | actives 0.22% (n = 360,000) | AID 588549; in the data active = inhibition above about 8.5%, passing the limit was not always enough; inconclusive = no clear call, values can overlap the other calls
# Mtb UGM inh – inhibitors of M. tuberculosis UDP-galactopyranose mutase; P9WIQ1; purified UGM, fluorescence polarization probe displacement; inhibition, % at 10 µM; actives 0.06% (n = 320,000); in the data active = inhibition above about 10%, passing the limit was not always enough; inconclusive = no clear call, values can overlap the other calls
# GDH-TPI inh – GDH-TPI coupled enzyme inhibition counter-screen | GDH-TPI coupled enzyme counterscreen, NADH absorbance | inhibition, % at 4.8 µM | actives 1.2% (n = 360,000); in the data active = inhibition above about 30%
# Rv3671c inh – inhibitors of M. tuberculosis serine protease Rv3671c. AID 2606. inhibition, % at 5.96 µM. actives 0.048% (n = 320,000). P9WHR9; in the data active = inhibition above about 38%;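 also: extracellular domain of Rv3671c used as enzyme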
# Numbers stand for hits; 0 = inactive; ? = inconclusive; - = no result given; + = active, no number.
SMILES,FBA Mtb inh,Mtb bLac sens,FadD28 binding,Mtb UGM inh,GDH-TPI inh,Rv3671c inh
Cc1nc2ccccn2c(=O)c1NC(=O)COc1ccccc1,0,-,0,-,31.0,-
O=C(NC(c1ccc(-c2ccccc2)cc1)c1cnccn1)C1CCN(CCCOc2ccccc2)CC1 (configuration not stated),0,-,0,-,0,-
O=C(O)c1cccc(Cn2c(Cl)c(/C=N/NC(=O)c3ccc(O)cc3)sc2=O)c1,0,0,0,0,34,0
ClCCN(CCCl)c1ccc(C=NNc2ncccn2)cc1,0,-,0,-,57,-
CC(=O)Nc1ccc(C(=O)COC(=O)C2CC3CCCC(C2)C3=O)cc1 (configuration not stated),0,0,0,0,0,0
CCCCN1C(=O)CC2CCOC21C (configuration not stated),0,-,0,-,0,-
COc1ccc(/C=C2\SC(=O)N(CC(=O)NC3CCS(=O)(=O)C3)C2=O)cc1 (configuration not stated),0,0,0,0,38.9,0
COc1ccc(Oc2ccc(N/C=C3\CCCC3=O)cc2)cc1,0,0,0,0,40,0
O=C(O)c1cc([N+](=O)[O-])ccc1Oc1ccccc1,0,-,0,-,0,-
CS(=O)(=O)c1ccc2nc(NC(=O)c3ccc(NS(=O)(=O)c4cccc([N+](=O)[O-])c4)cc3)sc2c1,0,0,0,0,88.6,0
O=C(CCN1C(=O)S/C(=C/c2ccccc2)C1=O)Nc1ccc(C(=O)O)c(O)c1,0,0,0,0,0,0
Cc1c(C=N)c(O)n(C)c(=O)c1C#N,0,0,0,0,32,0
O=S(=O)(c1ccc(Br)cc1F)N1CCCCC1CCO (configuration not stated),0,-,0,-,0,-
CN(C)C=Nc1ncc2c3ccccc3n(Cc3ccccc3)c2c1C#N,0,0,0,0,0,0
Cn1c2ccccc2c2nnc(SCC(=O)Nc3cccc(O)c3)nc21,0,0,0,0,35.0,0
CCc1c(C)c2cc(Cl)c(O)c(CN(CC)CC)c2oc1=O,+,0,0,0,0,0
CCCCC(=O)Nc1ccc2c(c1)nc1n2CCOC1,0,0,0,0,0,0
COC(=O)C(Oc1ccc2c(-c3ccc(OC)cc3)cc(=O)oc2c1)c1ccccc1 (configuration not stated),0,0,0,0,0,0
Cc1ccc(CNc2cnccn2)cc1,73.9,0,0,0,0,0
Cc1nc2c(OCc3cccc(Cl)c3)cccn2c1N(C)Cc1cccs1,0,-,0,-,0,-
CCOCC(=O)Nc1ccc(-c2cn3cccnc3n2)cc1,+,0,0,0,0,0
C=CCn1c(SCC(=O)Nc2ccc(N3CCOCC3)cc2)nnc1-c1ccco1,0,0,-,0,0,0
Cn1c(/C=N/NC(=O)c2ccccc2)nc2ccccc21,0,0,0,0,46.5,0
Cc1cc(OCC(=O)NCc2ccccn2)c2c(C)c(C)c(=O)oc2c1,120,0,0,0,0,0
COC(=O)Cc1c(C)c2ccc(OCC(=O)N3CCCC3)c(C)c2oc1=O,151,0,0,0,0,0
SMILES,FBA Mtb inh,Mtb bLac sens,FadD28 binding,Mtb UGM inh,GDH-TPI inh,Rv3671c inh
C(=N\Nc1nc2ccccc2[nH]1)/c1cccc2nccnc12,0,0,0,0,0,0
COc1ccc(-c2cc(=O)c3c(OC)c(OC)c(OC)cc3o2)cc1,0,0,0,0,32,0
Cc1ccccc1CC1S/C(=N/N=C/c2ccco2)NC1=O (configuration not stated),-,0,-,0,-,0
Cc1[nH]ccc2cc3nc4ccccc4c3cc12,0,-,0,-,0,-
O=C(NCCc1ccccc1)c1ccc(=O)[nH]c1,0,0,0,0,0,0
C=CCNC(=O)CN1N=C(c2ccc(C)cc2)CCC1=O,0,0,0,0,0,0
CCOC(=O)C(=Cc1c[nH]c2ccc(S(=O)(=O)N(C)C)cc12)C(=O)OCC,0,0,0,0,41,0
CCOC(=O)CCc1c(C)c2ccc3c(c2oc1=O)CN(CCCO)CO3,+,0,0,0,0,0
CSc1ncnc2c1ncn2CCCNCc1ccc(C)o1,0,-,0,-,0,-
COC(=O)[C@]1(C)N[C@H](CN(C)S(=O)(=O)c2ccc(OC(F)(F)F)cc2)[C@@H]2C(=O)N(Cc3ccccc3)C(=O)[C@@H]21,0,0,0,-,0,0
